A selection: hits, their analogues and other compounds. The true share with any hit is near 5.2%.
Tau fibril ThT: blocks human tau fibril formation measured by thioflavin T; recombinant tau K18 P301L, heparin-induced fibrillization, ThT fluorescence; Potency, µM (series often up to 57.4 µM), for inactives: at the top dose activity, negative = inhibition, hits mostly inhibitors; 270,000 tested, 2.1% active; also: potency is read from the fitted curve at half-maximal effect; nearly all actives have a fitted effect of over 55% in size
Target sequence (P10636 561-689 P618L limits assumed): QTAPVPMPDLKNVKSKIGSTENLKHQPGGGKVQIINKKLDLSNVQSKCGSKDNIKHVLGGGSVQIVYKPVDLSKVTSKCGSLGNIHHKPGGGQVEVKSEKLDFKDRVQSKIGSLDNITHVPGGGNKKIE
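Tau K18 P301L fragment (15 uM unlabeled plus 0.24 uM Alexa 594-labeled) in 100 mM sodium acetate pH 7 with compound, fibrillization induced by 20 uM heparin for 6 hr at 37 C. Thioflavin T (30 uM) added, fluorescence read after 1 hr (ex 450, em 510 nm).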
Sfp inh: inhibitors of Bacillus subtilis Sfp phosphopantetheinyl transferase. Q9F4F7. Biochemical Sfp PPTase activity, qHTS. Potency, µM, inactives show largest response in the series, negative = inhibition, hits mostly inhibitors. 310,000 tested, 3.5% active. AID 1490;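 also: the enzyme is Sfp with the accession as filed and its product quenches rhodamine fluorescence; potency is read from the fitted curve at half-maximal effect; 0% = enzyme reaction without inhibitor and -100% = no enzyme wells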
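Fluorescence-quenching assay with 15 nM Sfp, 5 uM rhodamine-CoA and 12.5 uM BHQ-2-labelled ybbR peptide in pH 7.6 Hepes/MgCl2 buffer. Enzyme was pre-incubated with compound for 15 min at room temperature. Rate was taken from the 30-min fluorescence change (525/598 nm).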
Tau fibril FP: tau fibrillization inhibition (FP); P10636; K18 P301L tau heparin fibrillization, Alexa594 FP, 6 h; Potency, µM (top dose mostly 57.7 µM), without a hit: at the highest dose activity, negative = inhibition, hits mostly inhibitors; 280,000 tested, 0.39% active; AID 1468; also: potency is read from the fitted curve at half-maximal effect; nearly all actives have a fitted effect of over 55% in size
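Human K18 P301L fragment (15 uM unlabeled plus 0.24 uM Alexa 594-labeled) in 100 mM sodium acetate pH 7 with compound, aggregation induced by 20 uM heparin for 6 hr at 37 C. ThT (30 uM) added for 1 hr, then Alexa 594 FP read.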
Coupling enz: inhibits coupling enzyme system, counter-screen for aldolase hits | 290,000 tested, 0.67% active | activity change, negative = inhibition, % at 58.2 µM, hits read low | AID 2472 | coupling enzyme system counterscreen, AmpLite Red fluorescence; in the data active = activity change below about -30%
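Fluorescence at 525 nm excitation and 598 nm emission measured inhibition of the coupled detection system without aldolase. Compounds (at 57.5 uM final) were preincubated 10 min at room temperature with coupling enzyme reagent before a 20 min substrate/AmpLite Red step.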
Tau fluor cs: counter-screen for tau fibril formation inhibitors; tau K18 P301L (four-repeat tau fragment) Alexa594 fluorescence, heparin fibrillization; 280,000 tested, 0.93% active; Potency, µM (highest dose often 57.7 µM), for the others: at the top dose activity change, negative = decrease; AID 1463; also: potency is read from the fitted curve at half-maximal effect; nearly all actives have a fitted effect of over 55% in size
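Human K18 P301L tau (15 uM unlabeled plus 0.24 uM Alexa 594-labeled, final) in 100 mM sodium acetate pH 7 was mixed with compound and 20 uM heparin and incubated 6 hr at 37 C.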
The depositor's hits bear a star; u = inconclusive; x = no result shown; [ ] = dose if it differs, or a comment. Unless noted, calls follow the shape of the dose curve; as a rule, active = well fitted curve in the direction sought with a large enough effect; inconclusive = small, poorly fitted or top-dose-only effect, or another doubt; inactive = no such curve, though single readings can be large; an effect the other way counts as inactive or inconclusive. Unless noted, % is scaled to controls: 0 for no effect and ±100 for the full control effect.

SMILES	Tau fibril ThT	Sfp inh	Tau fibril FP	Coupling enz	Tau fluor cs
O=C(NC(=S)N1CCCc2ccccc21)c1ccc(Cl)cc1	-0.6%	22.4µM*	1.0%	-28.8	-3.3%
CC(=O)NCCNc1ccnc(-c2ccccc2C(F)(F)F)n1	x	-3.8%	x	-4.2	x
O=c1cc(-c2ccccc2)[nH]n1-c1ccc([N+](=O)[O-])cc1	12.6µM*	-1.6%	5.0%	-0.4	u
O=C(N=Nc1c(O)[nH]c2ccc([N+](=O)[O-])cc12)c1ccccc1[N+](=O)[O-]	u	8.4%	5.0%	1.7	u
O=C(NNc1nc2ccccc2s1)Nc1ccc(Cl)c(Cl)c1	u	56.2µM*	-16.2%	1.8	u
Cc1ccccc1CN1C(=O)c2ccccc2Sc2ccc(C(=O)NC3CCCCC3)cc21	-8.2%	x	-0.9%	x	0.6%
Nc1ncnc2c1ncn2C1CCCO1 (stereo not drawn)	6.4%	4.4%	3.1%	0.1	3.2%
COC(=O)N1CCC2(CC1)CN(c1cccc(-c3ccccc3)c1)C2	x	79.4µM*	x	-0.7	x
COc1ccc(-n2nc(C(=O)N3CCC(C)CC3)c3c4ccccc4n(C)c3c2=O)cc1Cl	2.2%	x	-0.3%	x	-8.1%
C(=N\Nc1nc2ccccc2[nH]1)/c1ccncc1	u	4.8%	u	-0.6	-21.7%
Cc1cc([N+](=O)[O-])cc2c1NC(c1ccccn1)C1CC=CC21 (stereo not drawn)	-10.2%	15.8%	-4.6%	-1.7	-11.9%
NCCC[C@@H](CC(=O)N[C@@H]1CCCC[C@H]1C(=O)N[C@H](CC(=O)N[C@@H](CCC(=O)O)CC(=O)O)Cc1c[nH]c2ccccc12)NC(=O)C[C@H](Cc1c[nH]c2ccccc12)NC(=O)[C@@H]1CNCC[C@H]1N	-7.7%	-0.7%	-6.7%	-2.9	-5.0%
CCOC(=O)c1c(NC(=O)c2nn(CC)cc2Br)sc(C)c1C	-13.3%	u	-11.5%	-0.2	-17.9%
CSc1nc(=NC(C)=O)ss1	25.1µM*	4.47µM*	u	3.7	-22.1%
COc1cccc([C@@H]2Oc3ccc(OC)cc3C(=O)[C@H]2OC(=O)NCCOc2ccccc2)c1	-15.4%	5.0%	-10.8%	0.6	-22.8%
c1c2c(cc3sc(N4CCCCC4)nc13)OCO2	u	-25.9%	-16.5%	-1.2	-28.1%
COc1ccc2oc(-c3cccc(NC(=O)c4cc([N+](=O)[O-])ccc4N4CCOCC4)c3)nc2c1	u	x	-15.4%	x	u
O=C(CC1SC(=O)N(c2ccccc2)C1=O)Nc1ccc(Cl)cc1 (stereo not drawn)	u	-18.7%	-3.7%	1.6	-19.0%
CC(O)CSc1nc2c(c(=O)[nH]c(=O)n2C)n1Cc1ccccc1 (stereo not drawn)	x	15.9%	x	1.5	x
CN(c1ccccc1)S(=O)(=O)c1cccc(NC(=O)c2cc(=O)c3ccccc3o2)c1	-18.5%	10.9%	-27.4%	0.4	12.6µM*[quencher]
CCCN(CCC)C(=O)c1cc2c(=O)n3cccc(C)c3nc2n1C	-17.6%	x	-7.1%	x	-3.1%
CN(Cc1ccc(F)cc1)S(=O)(=O)c1nnc(NC(=O)c2ccc(F)cc2)s1	10.7%	x	-6.7%	x	-13.1%
O=C(Nc1ccc(CN2CCCCC2)cc1)Nc1ccc(Br)cc1Cl	-0.2%	79.4µM*	u	2.0	u
CCOC(=O)c1cc(-c2ccc(F)cc2)n(CCC(=O)Nc2ccccc2OC)c1C	-4.7%	x	6.9%	x	-9.9%
C=CCc1cccc2cc(C(=O)Nc3ccc(S(=O)(=O)Nc4nnc(CC)s4)cc3)c(=O)oc12	u	79.4µM*	4.7%	5.0	-4.0%
SMILES	Tau fibril ThT	Sfp inh	Tau fibril FP	Coupling enz	Tau fluor cs
CCN(c1ccccc1)S(=O)(=O)c1ccc(Cl)c(NC(=O)CN(C)C2CCN(C)CC2)c1	x	79.4µM*	x	-0.9	x
O=C(CSc1nc2c(c(=O)[nH]1)CN(Cc1ccc3c(c1)OCO3)CC2)Nc1cccc(Cl)c1	-6.9%	x	u	x	-24.6%
CCOC(=O)/C(=N/Nc1ccc(OC)cc1)N1CCCc2ccccc21	-10.6%	-7.7%	10.9%	-42.1*	u
COc1ccc(-c2cc(-c3cc(C)ccc3O)[nH]n2)cc1	u	-1.6%	u	-3.9	15.8µM*[quencher]
CC(C)CNC(=O)CCc1c[nH]c2ccccc12	u	0.2%	u	-5.3	-1.9%
Cc1ccc(/C=N/Nc2nc(C)cc(C)n2)cc1	-14.2%	79.4µM*	0.1%	0.8	-6.5%
COc1cccc(C(=O)Nc2ccc(Cl)c(-c3nc4ccccc4[nH]3)c2)c1	u	x	25.1µM*	x	u
Cc1cccc(N2CSC3=C(C#N)C(c4ccc(C)o4)CC(=O)N3C2)c1 (stereo not drawn)	14.1µM*	2.82µM*	u	-17.8	-26.6%
COc1cccc(N2CCN(C(=O)c3ccc4c(Cl)c5c(nc4c3)CCCC5)CC2)c1	u	x	-2.9%	x	-21.7%
COc1ccc(C)cc1NC(=O)c1cc(S(=O)(=O)N2CCCCC2)c[nH]1	-2.6%	x	10.4%	x	-25.5%
O=C(COc1ccccc1)NNC(=S)NC(=O)c1ccccc1	-16.2%	u	-6.4%	2.6	-6.4%
O=C(NC(=S)N1CCCc2ccccc21)c1ccc(Br)cc1	u	44.7µM*	-3.8%	-14.4	u
Cc1ccc(-n2c(N)c(C(N)=O)sc2=S)c(C)c1	-8.2%	20µM*	2.9%	7.5	-14.2%
O=C(/C=C/c1ccc(O)c(O)c1)OC1C(O)CC(OC(=O)/C=C/c2ccc(O)c(O)c2)(C(=O)O)CC1O (stereo not drawn)	-16.5%	44.7µM*	0.0%	-9.6	-13.3%
O=C1NC(=S)N/C1=C/c1cc([N+](=O)[O-])ccc1O	15.8µM*	u	-1.1%	10.8	-20.5%
CSc1ccc(/C=C/c2nc3ccccc3n2S(=O)(=O)c2ccc(Br)cc2)cc1	2.5%	x	u	x	31.6µM*[quencher]
C[C@@H]1C(=O)N(S(=O)(=O)c2ccc([N+](=O)[O-])cc2)[C@H]1c1ccc(F)cc1	x	21.8%	x	10.4	x
Cc1ccc(S(=O)(=O)c2nc(-c3ccccc3F)oc2N2CCCCC2)cc1	-14.8%	x	4.0%	x	-21.3%
CCc1ccccc1N1CSC2=C(C#N)C(c3ccccc3F)CC(=O)N2C1 (stereo not drawn)	28.2µM*	1.12µM*	u	-19.4	-18.5%
Cc1cccc(Cn2c(=O)n(CCc3ccccc3)c(=O)c3c(C)c(C)sc32)c1	-7.4%	x	0.0%	x	-14.7%
COc1cc([N+](=O)[O-])ccc1NC(=S)Nn1cnnc1	x	20µM*	x	x	x
CC(C)(C)C1=Nn2c(nnc2-c2n[nH]c3c2CCC3)SC1	0.0%	25.1µM*	-2.6%	-2.4	5.3%
CC(=O)NCCCC[C@H](NC(=O)OC(C)(C)C)C(=O)Nc1ccc2c(C(F)(F)F)cc(=O)oc2c1	x	3.1%	x	-0.2	x
CCn1c([N+](=O)[O-])nc2c1c(=O)[nH]c(=O)n2C	-14.7%	-4.8%	-10.0%	-38.1*	4.8%
Cc1ccc(-c2cc(O)cc3sc(=O)oc23)cc1C	u	-14.2%	22.4µM*	0.2	15.8µM*[quencher]
Clc1cccc(-n2ncc3c(Nc4ccc5c(c4)OCCO5)ncnc32)c1	u	x	u	x	6.31µM*[quencher]
